The source of these data is PMC5540273 (PLoS ONE, 2017).
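Also: kd values determined as follow-up on hits from a single-replicate KINOMEscan panel screen.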

One assay concerns PRKX.
As a reminder, the Kd is the equilibrium constant for the complex coming apart. A higher Kd goes with weaker binding. In turn, `Cc1ccc(NC(=O)Nc2cccc(Cl)c2)cc1-c1ccc(C(=O)Nc2ccncc2)cc1` [GSK1398468] displayed a dissociation constant (Kd) of 7400 nM.

Regarding `CCn1c(-c2ccccn2)nc2cnccc21` [SB-736398], the Kd was greater than 10000 nM.

In the case of `CC1=C(C(=O)Nc2cc3cn[nH]c3cc2F)C(c2ccc(C(F)(F)F)cc2)CC(=O)N1` (stereo not shown) [GSK429286], the Kd came out at 350 nM.

The next assay has as its system RAF1.
Turning to `CC(=O)Nc1nc2cnc(Nc3cc(NC(=O)c4cccc(CCC#N)c4)ccc3C)nc2s1`, the dissociation constant Kd was greater than 10000 nM.

In turn, `Cc1cccc(-c2nc(-c3ccc(S(C)(=O)=O)cc3)sc2-c2ccnc(NCCc3ccccc3)c2)c1` gave a Kd of 150 nM.

The compound `COC(=O)c1c(-c2ccccc2)c2cc(OC)ccc2c(=O)n1Cc1ccccc1` gave a Kd of 390 nM.

The compound `Cc1ccc(NC(=O)Nc2cccc(Cl)c2)cc1-c1ccc(C(=O)Nc2ccncc2)cc1` [GSK1398468] registered a Kd of 180 nM.

In the case of `CN(C)CCN(C)C(=O)c1cc(-c2ccncc2)c(-c2ccc(Cl)c(O)c2)o1.Cl.Cl` [SB-710397], the affinity, expressed as Kd, was 650 nM.

The compound `Cl.O=C(Nc1cccc(-c2nn3ncccc3c2-c2ccnc(Nc3cccnc3)n2)c1)c1c(F)cccc1F` [GSK312879] came in with a dissociation constant Kd of 430 nM.

`Cc1cccc(-c2nc(C)cc(Nc3ccncc3)n2)n1` [GSK257997]: the equilibrium dissociation constant (Kd) is greater than 10000 nM.

Turning to `Cc1ccc(NC(=O)Nc2cc(C(C)(C)C)nn2-c2ccccc2)cc1` [GSK1014915], the equilibrium dissociation constant (Kd) came to 270 nM.

Compound `COC(=O)c1c(-c2ccccc2)c2cc(C(=O)O)ccc2c(=O)n1Cc1ccccc1` yielded an equilibrium dissociation constant (Kd) of 170 nM.

Another assay deals with RIOK2.
For the compound `Cc1cc(-c2ccc3c(c2)CC[C@@H](N[C@@H](C)c2ccccc2)C3)cnc1N.Cl` [GW412617], the equilibrium dissociation constant (Kd) is 650 nM.

For the compound `O=S(=O)(c1ccc(-c2ccnc3[nH]ccc23)cc1)N1CCCC1` [GSK846226], binding was put at a Kd of 960 nM.

`Clc1cc(Cl)cc(Nc2ccnc(Nc3cc(Cl)cc(Cl)c3)n2)c1` [GSK175726] showed a Kd of 150 nM.

Another assay relates to RIOK3.
As to `Cc1ccc(C(=O)Nc2ccc(Nc3ccnc4cc(-c5ccccn5)ccc34)cc2O)cc1.Cl` [GW440146], the Kd is greater than 10000 nM.

Regarding `COc1cccc(-c2cc(-c3c[nH]nc3-c3ccccn3)ccn2)c1` [GW680338], the Kd is 9600 nM.

`O=S(=O)(c1ccc(-c2ccnc3[nH]ccc23)cc1)N1CCCC1` [GSK846226] registered a Kd of 540 nM.

With `COc1cc2ncn(-c3cc(OCC4CCCO4)c(C(N)=O)s3)c2cc1OC` (stereo not shown) [GSK204607], the Kd is 670 nM.

The next assay relates to ROCK1.
With `O=S(=O)(c1ccc(-c2ccnc3[nH]ccc23)cc1)N1CCCC1` [GSK846226], the dissociation constant Kd was found to be 330 nM.

The compound `CSc1nn2c(=O)cc(N3CCOCC3)nc2n1Cc1cccc(C(F)(F)F)c1C` [GSK2363608] showed an equilibrium dissociation constant (Kd) of 46 nM.

Compound `CC1=C(C(=O)Nc2cc3cn[nH]c3cc2F)C(c2ccc(C(F)(F)F)cc2)CC(=O)N1` (stereo not shown) [GSK429286] came in with a Kd of 2.7 nM.
